Several values for one entry are separate records, joined by “and”; a condition that tells them apart may be missing. Identical values can stand only once. Activity calls are given as the source filed them.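 The calls were made as follows, unless noted: active = mean z-score across replicates of 1.96 or higher in either the MELAS or the Rieske mutant cell line; inactive = the rest.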
Legend:
[1] = sensitizers of A549 cells to miR-34 induction, primary screen, imaging, A549 dox-inducible miR-34, nuclei and caspase counts (AID 1347080;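 active = compounds whose cell count with miR-34 switched on is under 0.7 times the count with it off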); details: A549 miR-34 inducible, Hoechst nuclei count, 48 h
[2] = survival rescue of mitochondrial mutant cells in low glucose, primary screen, MELAS cybrids, Rieske KO mouse fibroblasts, CellTiter-Glo (AID 1508586);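 also: z relative to plate mean and SD of compound and empty wells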
[3] = stronger effect = lower value, cell number ratio, induced over uninduced
[4] = measured here: relative caspase fold change +Dox/-Dox
[5] = measured here: total cells with miR-34 induction, stronger effect = lower value
[6] = measured here: total cells without miR-34 induction
[7] = MELAS cybrid survival, CellTiter-Glo 48 h, stronger effect = higher value
[8] = Rieske KO mouse fibroblast survival, CellTiter-Glo 72 h
Also: test concentration not given here.

Row | Structure (SMILES) | fold change [1, 3] | fold change [1, 4] | cell count [1, 5] | cell count [1, 6] | z-score [2, 7] | z-score [2, 8]
1 | COc1ccc(CC2c3cc(OC)c(OC)cc3CC[N@+]2(C)CCC(=O)OCCCCCOC(=O)CC[N@@+]2(C)CCc3cc(OC)c(OC)cc3C2Cc2ccc(OC)c(OC)c2)cc1OC (stereo partly specified) | 0.844 (inactive) | 1.36 | 7940 | 9400 | -0.391 (inactive) | 0.533
2 | CC(C)CN(CC(O)C(Cc1ccccc1)NC(=O)OC1CCOC1)S(=O)(=O)c1ccc(N)cc1 (stereo unspecified) | 0.88 (inactive) | 0.898 | 7780 | 8840 | -0.312 (inactive) | 0.463
3 | Cc1ccc(C2OC(CO)C(O)C(O)C2O)cc1Cc1ccc(-c2ccc(F)cc2)s1 (stereo unspecified) | 0.902 (inactive) | 0.772 | 9160 | 10100 | -0.448 (inactive) | 0.478
4 | Nc1nc(CC(=O)Nc2ccc(CCNCC(O)c3ccccc3)cc2)cs1 (stereo unspecified) | 0.898 (inactive) | 1.03 | 8660 | 9650 | -0.0817 (inactive) | -0.148
5 | N#CC(=C(N)Sc1ccc(N)cc1)c1ccccc1C(F)(F)F | 0.906 (inactive) | 0.881 | 4690 | 5170 | -0.31 (inactive) | 0.82
6 | CC(C)C(C(=O)Nc1ccc(C(=O)NO)cc1)c1ccccc1 (stereo unspecified) | 0.964 (inactive) | 0.891 | 1000 | 1040 | 2.39 (active) | 0.0158
7 | CNc1ncnc2c1ncn2C1OC(CO)C(O)C1O (stereo unspecified) | 0.908 (inactive) | 0.537 | 7310 | 8050 | -0.0172 (inactive) | -0.235
8 | Cc1[nH]c2ccccc2c1CCNCc1ccc(C=CC(=O)NO)cc1 | 0.894 (inactive) | 0.866 | 1040 | 1160 | -0.232 (inactive) | -2.76
9 | Cc1cc(Nc2cc(N3CCN(C)CC3)nc(C=Cc3ccccc3)n2)n[nH]1 | 1.29 (inactive) | 1.19 | 1120 | 872 | 1.43 (inactive) | -2.06
10 | Oc1cc(O)cc(C=Cc2ccc(O)c(O)c2)c1 | 0.901 (inactive) | 0.971 | 9720 | 10800 | -0.345 (inactive) | 0.783
11 | O=[N+]([O-])c1cn2c(n1)OCC(OCc1ccc(OC(F)(F)F)cc1)C2 (stereo unspecified) | 0.949 (inactive) | 0.871 | 6600 | 6960 | -0.338 (inactive) | 0.787
12 | O=C(O)CCCCC1SC[C@@H]2NC(=O)N[C@H]12 (stereo partly specified) | 0.883 (inactive) | 0.431 | 8160 | 9250 | -0.0238 (inactive) | -0.137
13 | O=S(=O)(c1ccccc1)c1cnc2c(N3CCNCC3)cccc2c1 | 0.946 (inactive) | 0.61 | 7690 | 8130 | -0.577 (inactive) | -0.0242
14 | CC(C)(CO)c1cc2cc(NC(=O)C3(c4ccc5c(c4)OC(F)(F)O5)CC3)c(F)cc2n1CC(O)CO (stereo unspecified) | 0.912 (inactive) | 1.56 | 8420 | 9220 | -0.252 (inactive) | -0.139
15 | NC(Cc1c[nH]c2ccc(O)cc12)C(=O)O (stereo unspecified) | 0.876 (inactive) | 0.739 | 8790 | 10000 | -0.256 (inactive) | 0.553
16 | O=C(C=CC=Cc1ccc2c(c1)OCO2)N1CCCCC1 | 1 (inactive) | 0.989 | 9240 | 9240 | -0.417 (inactive) | 0.823

Row | Structure (SMILES) | fold change [1, 3] | fold change [1, 4] | cell count [1, 5] | cell count [1, 6] | z-score [2, 7] | z-score [2, 8]
17 | CCC1OC(=O)C(C)C(OC2C[C@@](C)(OC)C(O)C(C)O2)C(C)C(OC2OC(C)CC(N(C)C)C2O)[C@@](C)(O)CC(C)C(=O)C(C)C(O)[C@]1(C)O (stereo partly specified) | 0.879 (inactive) | 1.14 | 7750 | 8820 | -0.0604 (inactive) | 0.782
18 | Cc1cn(C2OC(CO)C(O)C2F)c(=O)[nH]c1=O (stereo unspecified) | 0.93 (inactive) | 0.942 | 9750 | 10500 | -0.347 (inactive) | 0.612
19 | NC1=N[C@@]2(c3cc(NC(=O)c4ccc(F)cn4)ccc3F)COC[C@@H]2CS1 | 0.902 (inactive) | 1.51 | 8500 | 9420 | -0.211 (inactive) | 0.113
20 | NC(=O)c1ncn(C2OC(CO)C(O)C2O)c1N (stereo unspecified) | 0.801 (inactive) | 0.953 | 7500 | 9360 | 0.179 (inactive) | 0.0953
21 | CC(=O)OC1C(=O)[C@]2(C)C(O)CC3OC[C@@]3(OC(C)=O)C2C(OC(=O)c2ccccc2)[C@]2(O)CC(OC(=O)C(O)C(NC(=O)c3ccccc3)c3ccccc3)C(C)=C1C2(C)C (stereo partly specified) | 0.984 (inactive) | 0.702 | 1360 | 1380 | 1.51 (inactive) | 0.434
22 | O=C(O)C1=COC(OC2OC(CO)C(O)C(O)C2O)[C@@H]2C(CO)=CC[C@H]12 (stereo partly specified) | 0.954 (inactive) | 1.02 | 9820 | 10300 | -0.392 (inactive) | 0.447
23 | N#CCC(C1CCCC1)n1cc(-c2ncnc3[nH]ccc23)cn1 (stereo unspecified) | 1.03 (inactive) and 0.94 (inactive) | 0.563 and 1.09 | 8730 and 7580 | 8490 and 8060 | -0.347 (inactive) and -0.642 (inactive) | 0.0258 and -0.766
24 | CC1(C)S[C@@H]2C(NC(=O)C(N)c3ccc(O)cc3)C(=O)N2C1C(=O)O (stereo partly specified) | 0.958 (inactive) | 0.664 | 9670 | 10100 | -0.365 (inactive) | 0.721
25 | CN1CCCC1CCO[C@](C)(c1ccccc1)c1ccc(Cl)cc1 (stereo partly specified) | 0.919 (inactive) | 1.18 | 7530 | 8200 | -0.384 (inactive) | 0.111
26 | CC1(C)[C@@H](O)CC[C@@]2(C)[C@H]1CC[C@]1(C)[C@H]2C(=O)C=C2[C@H]3C[C@@](C)(C(=O)O)CC[C@]3(C)CC[C@]21C | 0.897 (inactive) | 0.953 | 7890 | 8800 | -0.219 (inactive) | 0.479
27 | CC(=O)Nc1cccc2c1c(Sc1ccc(Cl)cc1)c(C)n2CC(=O)O | 0.864 (inactive) | 0.281 | 7890 | 9130 | -0.287 (inactive) | -2.23
28 | OC(c1cc(C(F)(F)F)nc2c(C(F)(F)F)cccc12)[C@H]1CCCCN1 (stereo partly specified) | 0.875 (inactive) | 0.688 | 5320 | 6090 | 0.101 (inactive) | -0.0437
29 | C#C[C@@]1(OC(C)=O)CC[C@H]2[C@@H]3CCC4=CC(OC(C)=O)CC[C@@H]4[C@@H]3CC[C@@]21C (stereo partly specified) | 0.978 (inactive) | 0.478 | 8080 | 8260 | -0.279 (inactive) | -0.148
30 | COc1cc(C2Oc3ccc(C4Oc5cc(O)cc(O)c5C(=O)C4O)cc3OC2CO)ccc1O (stereo unspecified) | 0.913 (inactive) | 0.744 | 8070 | 8840 | -0.245 (inactive) | -0.07
31 | CCN(CC)C(=O)C(C#N)=Cc1cc(O)c(O)c([N+](=O)[O-])c1 | 1.2 (inactive) | 1.41 | 8600 | 7190 | -0.263 (inactive) | -0.169

Source: PubChem BioAssay
